Shown is part of a subset that was picked to be rich in hits.
TTR transcr act: activators of transthyretin transcription; AID 1117267; 1.3% of 92,000 active; activation, % at 16.7 µM; SH-SY5Y TTR promoter Gaussia luciferase, luminescence; 100% = recombinant luciferase protein wells;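 active = activation above the mean of all tested compounds plus 3 SD, cut at about 9.5% in these data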;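 note: cells exposed to compounds for one day before reading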
HuH7 TTR inh: counter-screen for TTR activators: TTR transcription inhibitors in HuH7 cells; shares compounds with TTR transcr act; HuH7 TTR promoter-Gaussia luciferase reporter, luminescence; inhibition, % at 16.7 µM; 4% of 1,100 active;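 active = average inhibition above the solvent-only control wells' mean plus 3 SD, cut at about 15% in these data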;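 note: inhibitors lower well luminescence so higher value means more inhibition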
TTR up confirm: human TTR transcription activation, confirmation; activation, % at 16.7 µM; SHSY5Y TTR promoter Gaussia luciferase, luminescence; 100% = purified Lucia enzyme wells, no cells; shares compounds with TTR transcr act; 1,100 tested, under 10 active; AID 1117280;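 active = mean activation above a set limit taken from the earlier primary screen, cut at about 11% in these data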
A number is an active result; . = inactive.

SMILES	TTR transcr act	others
CC(=O)Nc1ccc2nc(CN3CCN(CC=C(C)C)C(CCO)C3)ccc2c1 (stereo not drawn)	67.1	HuH7 TTR inh=.;TTR up confirm=.
COC(=O)c1ccc(NC(=O)c2cn(-c3cccc(C)n3)cn2)cc1	30	HuH7 TTR inh=.;TTR up confirm=.
CN(C)CC(=O)c1c(N)n(Cc2ccccc2)c(=O)n(C)c1=O	.
CCOc1ccccc1CNCCNCC(C)O (stereo not drawn)	.
CCOC(=O)[C@]12CCCC=C1N(CCCOC)C(=O)[C@@H]2CC(=O)NCCCN1CCCC1=O	.
O=C1CCN(c2ncccc2[N+](=O)[O-])CC1	11.9	HuH7 TTR inh=.;TTR up confirm=.
CC(=O)c1c(O)cc(C(C)C)n(-c2ccccc2)c1=O	.
COc1ccc(Cn2ccc3ccc(-c4ccc5ccn(Cc6ccccc6F)c5c4)cc32)cc1	.
CC(=NCc1ccccc1)C1=C(O)COC1=O	.
COc1ccccc1NC(=O)OC[C@@H]1CSCCS(=O)(=O)N1	.
c1ccc(-c2cc(-c3ccncc3)nc3ccc4ccccc4c23)cc1	11	HuH7 TTR inh=.;TTR up confirm=.
CC(C)(C)CC(=O)Nc1cc2c3c(c1)CC(=O)N3CCC2	.
CC(=O)c1cnc2cc(-c3ccc(Cl)cc3)nn2c1C	12.3	HuH7 TTR inh=.;TTR up confirm=.
CCC[C@H]1[C@@H](OC(=O)NC2CCC2)CC[C@@]23CCCN2C(=O)CCC[C@@H]13	.
O=C(NCCc1nc2ccccc2n1CCOc1cc(F)ccc1F)C1CCCCC1	.
O=C(NCC(c1ccccc1)c1ccccc1)[C@H](Cc1ccccc1)NC1(C(=O)NC2CCCCC2)CCOCC1	.
O=C(CCc1ccccc1-c1ccccc1CCNC(=O)c1c(F)cccc1F)NCc1ccccc1	.
COC(=O)[C@]12C[C@H](CC(=O)NCc3ccccc3)C(=O)N(Cc3ccc(Cl)cc3Cl)C1=C[C@H](C1CCCC1)O[C@@H]2C	.
CCOC(=O)C(Cc1ccccc1)NC(=O)CNC(=O)CNC(=O)OCc1ccccc1 (stereo not drawn)	.
O=C(Cn1c(=O)c2cccn2c2cccnc21)NCCCN1CCN(c2ccccc2)CC1	.
CCCn1c(SCC(=O)N2CCCc3ccccc32)nnc1-c1ccccn1	.
Oc1cccc(C(Nc2nccs2)c2ccc3cccnc3c2O)c1 (stereo not drawn)	.
COc1ccc(S(=O)(=O)CCC(=O)N2CCN(c3ccc(F)cc3)CC2)cc1	10.2	HuH7 TTR inh=.;TTR up confirm=.
COc1ccc2[nH]c3c(N4CCc5ccccc5C4)ncnc3c2c1	.
Cc1nc2c(C)cccc2c2c1COC2	.
SMILES	TTR transcr act	others
O=C(O)CSc1cnc2ccccc2n1	.
CCS(=O)(=O)Nc1ccc2c(c1)C(=O)N(C)[C@@H]1CC[C@H](CC(=O)N3CCCCC3)O[C@H]1CO2	.
C[C@@H]1[C@@H](O)C[C@@]2(C[C@H](O)c3cc(Cl)cc(Cl)c3O2)O[C@H]1c1ccccc1Cl	.
COc1ccc(CC(=O)N2CCN(c3ccc(F)cc3)CC2)cc1	.
Cc1cc(/C=N/N2CCN(C)CC2)c(C)n1-c1ccccc1F	9.7	HuH7 TTR inh=.;TTR up confirm=.
CC(C)c1ccc(C(=O)Nc2cc(Cl)ccc2C(=O)O)cc1	.
CN(C)[C@@H]1CCN(c2ccc3c(c2)O[C@H]2CCN(C2)S3(=O)=O)C1	.
O=C(Nn1c(-c2ccccc2)nc2ccccc2c1=O)c1ccco1	.
CCOC(=O)[C@@]12CCC3=C1N(CCC3)C(=O)[C@H](CC(=O)N1CCSCC1)C2	.
Cc1ccc(Cn2c(=O)n(Cc3ccc(C(=O)NCC4COC4)cc3)c(=O)c3ccccc32)cc1	.
Cc1c(-c2nc(-c3cccnc3)no2)cccc1[N+](=O)[O-]	.
CC1(C)CC(=O)C(C=NCCN2CCN(C(=O)CCl)CC2)=C(O)C1	11.8	HuH7 TTR inh=.;TTR up confirm=.
CCOC(=O)C(Cc1ccc(O)cc1)NC(=O)CNC(=O)C(CC(C)C)NC(=O)OC(C)(C)C (stereo not drawn)	30	HuH7 TTR inh=.;TTR up confirm=.
CCOC(=O)C1=C[C@@H](CC)N(S(=O)(=O)c2ccc([N+](=O)[O-])cc2)[C@H]1c1ccccc1	48	HuH7 TTR inh=.;TTR up confirm=.
COc1ccc(C=NNC(=O)CCCC(=O)NN=Cc2ccc(OC)c(OC)c2)cc1OC	.
CCCCCCCCN1C(=O)[C@@H](CC(=O)NCCCCc2ccccc2)C[C@@]2(C(=O)OC)C1=C[C@H](COCc1ccccc1)O[C@@H]2C	.
Cc1ccccc1CN1C(=O)C(O)(CC(=O)c2ccncc2)c2ccccc21 (stereo not drawn)	.
CCOC(=O)c1cnn(-c2ccccc2)c1NC(=O)CCl	.
Cc1ccccc1CSc1nnc(C)c(=O)[nH]1	.
O=C(NCCc1ccccc1)OCc1cn(-c2cccc(F)c2F)nn1	.
CCOC(=O)CC1C(=O)NCCN1C(=O)Nc1ccccc1 (stereo not drawn)	17.7	HuH7 TTR inh=.;TTR up confirm=.
O=C(OCC#CCSc1nnc(-c2cccc3ccccc23)o1)c1ccc(SC(F)(F)F)cc1	.
COc1cccc(OCCn2cccc2/C=C2/C(=N)N3OC(C)=CC3=NC2=O)c1	.
CCn1c(=O)cc(OCC(=O)NCCc2ccc(OC)c(OC)c2)c2ccccc21	.
O=C(c1cccs1)n1ccc2ccc(-c3ccc4ccn(Cc5ccccc5)c4c3)cc21	.
SMILES	TTR transcr act	others
CCCSc1cc(=O)n(-c2ccccc2)nc1C(=O)O	.
O=C1[C@H]2[C@@H](/C=C/c3ccccc3)N3C(=O)CN(CCO)C(=O)[C@@]3(Cc3ccccc3)[C@H]2C(=O)N1c1ccccc1	.
CC(C)(N[C@@H](Cc1c[nH]c2ccccc12)C(=O)NCCc1c[nH]c2ccccc12)C(=O)NC1CCCCC1	.
CCCC1CCC2(CC1)CCC2OC(=S)Nc1ccc(Br)cc1 (stereo not drawn)	.
CCCCOCCCNC(=O)C[C@H]1C[C@@]2(C(=O)OC)C(=C[C@H](C3CCCC3)O[C@@H]2C)N(Cc2ccco2)C1=O	.
C=CS(=O)(=O)N(Cc1ccc(C)cc1)[C@@H](CO)C(=O)OC	.
Cc1cccc(-c2noc(-c3ccoc3C)n2)c1	.
O=C(NCCc1ccccc1)OCc1cn(-c2ccc(Cl)cc2)nn1	.
Cc1ccc(C)n1-c1ccc(C(=O)NCC2CCCO2)cc1 (stereo not drawn)	.
O=C(NCc1ccccc1)NC12CC3CC(CC(C3)C1)C2	.
Cc1ccc(N2C(=O)C3CCCN3C2=S)cc1C (stereo not drawn)	20	HuH7 TTR inh=.;TTR up confirm=.
COc1cc(O)c([C@@H](CC(=O)N2CC(C)CC(C)C2)c2ccc3c(c2)OCO3)c(OC)c1 (stereo partly drawn)	.
C[C@H]1[C@H](N(Cc2ccccc2)Cc2ccccc2)CC[C@@]23CCCN2C(=O)CCC[C@@H]13	.
CCC[C@H]1[C@@H](NC(=O)C(c2ccccc2)c2ccccc2)CC[C@@]23CCCN2C(=O)CCC[C@@H]13	.
CC(=O)CC(=O)O[C@@H]1C=C[C@H](NC(=O)OC(C)(C)C)C1	.
O=[N+]([O-])c1cccnc1N1CCOCC1	.
O=C(CC[C@H]1O[C@@H](n2ccc(=O)[nH]c2=O)[C@H](O)[C@@H]1O)N[C@@H](Cc1ccccc1)C(=O)NCc1ccccc1	15.0	HuH7 TTR inh=.;TTR up confirm=.
COC(=O)c1ccccc1NC(=O)c1nc2nc(C)cc(C(F)F)n2n1	9.8	HuH7 TTR inh=.;TTR up confirm=.
COC(=O)[C@]12CCCCC=C1N(Cc1ccc(OC)cc1)C(=O)[C@@H]2CC(=O)NCCc1ccccc1OC	.

Assay outcomes deposited in PubChem by The Scripps Research Institute Molecular Screening Center.
